# Over roughly 2,300 sequences, “median log2 fold change of GCK-ALFA target abundance (FLAG IP / Myc IP barcode read proportion)” has its median near 0.095; the lowest 2% begin near -0.47. This excerpt belongs to a sample that is enriched for the lowest values.
# B1: LC3A_28_1011 (protein)
# chain: MSLIEKTKEEAKKAIEEAKKGEDAFLEVEITEEATEEEVKEVLEIIEETAEEISKIENVKLYIVVDFDGDQEKLDLITDGLEEIEEKYPNVSSIIAYDEK
# B2: LC3A_28_1012 (protein)
# chain: MSLIEATKKEAKAAIEEAKKGEDAFLEVTITEEATEEEVKEVLKIIEETAEEISKIPNVKLYVVIDFDGSQEKLDIITDRMEEIEKKYPNVSVVIAYDEK
# B3: LC3A_28_1155 (protein)
# chain: SAEVEEAKKLIDEDAERDKDEEEVYLEVKITSSVTVEEAREIMDHVEEVVEKLKDKKKIYVVVTFEEPVSQEVLDEVLRRAEEIEEKFPNVDVIIALPED
# B4: LC3A_28_1147 (protein)
# chain: SAEVEAAKKQIDEDAEKDKNEEEVYLNVTITSSMTKEEVEEIMDHVEEVVEKLKDKKKIYVVVTFTEPVSQEVLDTALEKGDEIEKKFPKVDVIVALPEY
# B5: LC3A_28_1154 (protein)
# chain: SANVEAAKKQIDEDAEKDKDEEEVYLNVTITSEDTVEEAKEIMEHVEEVVEKLKDKKKIYVVITFEEPVSQEVLDTVLEKAEEIEKKFPNVSVIIALPED
# B6: LC3A_free_8_2523 (protein)
# chain: ASQAFADAAVKILDELEEKLVKLLKEKGASRLDILEAELLVGSIIAEVISLVDESIEAILKSIKEGLEELVEELEEHKEEVTKLANEALKKIEEKAKELK
# B7: LC3A_3_1539 (protein)
# chain: LEEEIEAALALLREAGASEETLAAFREAAEALLERGYEEALRELIRETRELIDAPSELLLAFFEEVLALVRTSDLSEEELIAEIRRIARTTRNEAEIEEL
# B8: LC3A_62_2043 (protein)
# chain: MYLATVDVDILAKDEEAAEKIYEEIKKKLEELKKKDPNIKYEVKLDKENKYVSVTVTYEAETLEEAEKKAQEIEDELDEILEKNEDLIKAALISREITKL
# B9: LC3A_28_882 (protein)
# chain: SKALESAEKALEEVKKAVEAGDKEPLVLEVEAPSDEENTEKFLKLLEELAKEASKLPGVTIIVNIDSSVSQELRDKIIDKAEELEKKYPNVTIIIALPED
# B10: LC3A_147_504 (protein)
# chain: VKLEVYIDIITKNATEEVKEFVKEIEKELKEKGFEVKVKIKIEKLDEDTDYIEIEIEIKAETEEKAKEAANYIIDKFEEFEEKNKDKILGSLISVEIEKE
# B11: LC3A_132_266 (protein)
# chain: SEELFEKALEELKEILDKIVEALKAGEDPSPLINELYEKAKEYAKKLSLEETEKLVEETIEYAEKLFKERLDPNDEEAIRTLDIIEMLLEGVLIEKELES
# B12: LC3A_132_267 (protein)
# chain: SEELFEEALEELKEILDKIVDLLKAGKDPSPAITELYNTALEYSEKLSLEETEELVEKTIEYAEKLFAERLDPNDVEARRTLDIIEMLLEGVLIEKELRS
# B13: LC3A_132_308 (protein)
# chain: GEELAKKLIEIAKEALRLVKEDDSKEEEVLELLREAKELMEKLAKEASPELAAKTFEEVEEILIEISRLAAKKGWDEVSDEAFALAAEAAQLKSDAKKKL
# B14: LC3A_free_46_2355 (protein)
# chain: VKAEILIDLLHEDEEVLKKAVEEIKKAAKEIAKKYGLKVEIKEEISKLPDGSYYAEIEITLTGETKEKLEKAVTELINKIDEIAKKYNVAAIISYEIIEE
# B15: LC3A_free_46_2426 (protein)
# chain: VDIDVDLLLEGDDEEKLKAAVEEIKEAFKKIAEEYNAELEIEVEFSTDPDGNHFAHINIKITSDDLETQQKIANESIDSIDKIAEKYGVSYIISVDIEKK
# B16: LC3A_17_555 (protein)
# chain: MEELKKELEELLKELEKLVKELEKYDPEAAKKLKEKLKEAKKALEKGDLKKALKILKEVAEEAAEVFDSLEHIDPELMSILSMEAEGLLIEALSLEEKLE
# B17: LC3A_17_554 (protein)
# chain: SEELKEEIKRLLEELEALVEELEKYDPEAAKELRKKLEEAKKALEEGDLEEALKILKEVAEEAAERWDSLEHIDPERMSILSMEAEGLLIEALSLEEKLE
# B18: LC3A_28_1027 (protein)
# chain: SAAEKAIEKAREEARKQKAEGKDIYVTIEVTSSTTLEDAKTIVEGIREIVEEFKDEKNINIIIDVERGVSQEVIDTLADGAEEIEKEYPNVNIIIALEEE
# B19: LC3A_127_175 (protein)
# chain: ELEELLKKLLEVAEELSEELSKPDADLEEIERLVKEAIELAKKALELDPRAEPILEAAEEIKKQLEQYKKAPEEKKEELREHMEMLAESLIIEIESLLLR
# B20: LC3A_23_616 (protein)
# chain: MYKVEIIVDIIVPKEEAEKVEKDLLETINKVLEKNKSKIKEYKIEVEKEELEDGTVLLTIKVTIIYDGNKEEAEELANELVSAIDKTAPDAVISAEVSKI
# B21: LC3A_141_376 (protein)
# chain: KEVEFELEAKGETPEEVVEKMDELEEKVLKAYEELGGGKVKVKVTLTLTNRETGEVKVVEEEFVGDKETIEMLLDGFLIEAASAVMRAPTDVKLKVVLEK
# B22: LC3A_28_1118 (protein)
# chain: SLAEKVIKAFEKQVEAAIASGEETLIEVEVSPELSQEEVEKLAKKMAEYAKKAAEKLKVSVLVSVEKGVSQEKIDIIADEAEKVEEEYPNVNVIIALEEE
# B23: LC3A_3_1420 (protein)
# chain: MEEELERALEELREAGWSEETLEALREVVEALLERGAEEEARRVLELVLENKDISSEDLLEVLREVLELLKTPGVSPEEAVERLEELLRIARNEQEIEEL
# B24: LC3A_free_0_2100 (protein)
# chain: MVTKVEVLGIIPDKSAKEAAEAIKEKLEEYGKKLSEEKGWKVTVELTEVDGSYVITVTIEGEGMSIEEGLEIADEIADLIEELAKEHGVEVTIYESVYEE
# B25: LC3A_147_496 (protein)
# chain: ATVEVDVLVKDKEAAEKVVEEFKKLVEKLKKQGIEVELEVEIEQISPDTWYVKITIKIKAKTEEEEKKVANEVVDEIEKIEEKYKDKILASLISVEIEEK
# B26: LC3A_147_464 (protein)
# chain: MKYRVELDVLVKNLTPELLADFEELAEEIKKKFPDAEVELKVETDPEDPSLSLVTLTVTVDTEEDAKKIEDFLDKKLEELEKKYKDQILASMISREKVEP
# B27: LC3A_147_465 (protein)
# chain: KKYEVVLDVLVKDLTPELLKDFEELAEEIKEKFPDAEVELKVETDPEDPSLTLVTLTVTVDTEEDAEKILDFLDEKEEELEKKYSDQILASMISKQEVEP
# B28: LC3A_23_598 (protein)
# chain: MYKVELIVSLIGEEEEIKKKAEKLKKEIEKILEKYKDKIISYKINVSFEKLEDGKTYLEIEVEIIIEDDEEVAEEIAEELTDAADKILPDGVISVEVEKL
# B29: LC3A_141_368 (protein)
# chain: TTLTITTDIGRASLDEIVAKMDELEEAALAAHRELGGGRVRVTVTITVKNLKTGETTTITEEFEADEEELELIMEGVLIEVASYALTEDAEVTVTVTLEG
# Molecular target: MAP1LC3A, Q9H492
# Test: median log2 fold change of GCK-ALFA target abundance (FLAG IP / Myc IP barcode read proportion) (log2 ratio); each designed protein is fused to an ALFA-tag nanobody in HEK293 cells to bring the named protein to FLAG-tagged glucokinase (GCK); Myc marks an untargeted standard; higher = target protein stabilised (more abundant)
# Conditions: target protein: 3xFLAG-MCP-GCK-ALFA reporter; HEK293 landing pad (RPLP)
# How it was run: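 The readout is target abundance, the per-binder median log2 ratio of FLAG to Myc barcode read proportions. It came from HEK293 landing-pad cells carrying a recombined ALFA-nanobody-fused binder library, induced with 2 μg mL^−1 doxycycline and transfected with a plasmid for a FLAG-tagged target and a Myc-tagged standard. After 48 h, lysates were immunoprecipitated with anti-FLAG and anti-Myc, and circular RNA barcodes were reverse transcribed, amplified and sequenced. Each barcode needed a proportion of at least 10^−7 in both replicates and each binder at least 3 barcodes per replicate, a pseudocount of 10^−6 was added, and the replicates were pooled.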
row,Binder,median log2 fold change
1,B1,-0.21
2,B2,-0.527
3,B3,-0.446
4,B4,-0.475
5,B5,-0.142
6,B6,-0.0394
7,B7,0.318
8,B8,0.16
9,B9,-0.094
10,B10,-0.32
11,B11,0.165
12,B12,-0.528
13,B13,0.14
14,B14,-0.335
15,B15,0.0526
16,B16,-0.476
17,B17,0.24
18,B18,0.173
19,B19,0.0944
20,B20,-0.672
21,B21,-0.00697
22,B22,-0.00261
23,B23,0.3
24,B24,-0.121
25,B25,-0.154
26,B26,-0.487
27,B27,-0.192
28,B28,-0.0746
29,B29,-0.781
